# About 7,000 (2%) of roughly 350,000 compounds were called active. No stated cut-off is given here; in the data, active means activation above about 40%; inconclusive means no clear call, values can overlap the other calls; inactive means below that. Only a selection was taken, and actives are over-represented in it overall.
# Test: raisers of Bmi1 knock-in reporter signal – mouse ES cells, Bmi1 luciferase knock-in, single point, esBAF inhibitor project, primary screen (AID 602393);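 further: 0% = median of the plate's neutral control wells and 100% = double that signal; a rise in the Bmi1 reporter signal indicates esBAF inhibition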
# Settings: 24 h, at 12.5 µM, stronger effect = higher value, 100% = twice the neutral-well signal
row,SMILES,reporter increase
1,C[C@@H]1CCCCO[C@H](CN(C)S(=O)(=O)c2ccccc2)[C@H](C)CN([C@@H](C)CO)C(=O)c2cc(N(C)C)ccc2O1,-0.863% (inactive)
2,C[C@@H]1CN([C@@H](C)CO)C(=O)c2cc(N(C)C)ccc2O[C@@H](C)CCCCO[C@H]1CN(C)Cc1ccncc1,-3.61% (inactive)
3,O=C(Cc1ccncc1)NCC[C@@H]1CC[C@H](NC(=O)Nc2ccc(Cl)cc2)[C@@H](CO)O1,-1.9% (inactive)
4,COc1cccc(-c2cnc3c(NC(C)=O)cc(-c4cccc(NC(C)=O)c4)cn23)c1,6.31% (inactive)
5,Nc1scc(-c2ccncc2)c1Cl,47.9% (active)
6,O=C(CCNC(=O)c1ccccc1Cl)NCc1ccco1,-4.58% (inactive)
7,CSc1ccccc1NC(=O)c1cc(C2CC2)on1,53.9% (active)
8,COc1cccc(-c2cc3nc4c(c(N5CCC6(CC5)OCCO6)n3n2)CCCC4)c1,42.7% (active)
9,Cc1nc2ccc(NC(=O)c3cccc(S(=O)(=O)N4CCOCC4)c3)cc2s1,7.36% (inactive)
10,O=C(OCC(=O)N1CCCCCC1)c1cccc(Cl)c1Cl,46.9% (active)
11,Cc1nnc(NC(=O)c2ccc3nccnc3c2)s1,16.2% (inactive)
12,COC(=O)CSc1nc(C)c2ccc(OC)cc2n1,-3.51% (inactive)
13,C/C=C/c1cnc2c(c1)C(=O)N([C@H](C)CO)C[C@H](C)[C@@H](CN(C)S(=O)(=O)c1ccccc1F)O2,0.934% (inactive)
14,COc1ccc(S(=O)(=O)Nc2cccc3c2O[C@@H](CN(C)S(=O)(=O)c2ccccc2)[C@@H](C)CN([C@@H](C)CO)C3=O)cc1,1.5% (inactive)
15,COCCCNC(=O)c1cccc2c(-c3ccc(O)c(OC)c3)coc12,12.3% (inactive)
16,C[C@H](CO)N1C[C@H](C)[C@H](CN(C)S(=O)(=O)c2ccccc2)Oc2ccc(NC(=O)Cn3cnnn3)cc2C1=O,2.23% (inactive)
17,O=C(C[C@@H]1C=C[C@@H](NC(=O)c2cccnc2)[C@H](CO)O1)NCCN1CCCCC1,-3.44% (inactive)
18,CC(C)c1ccc(S(=O)(=O)NC2CCCC2)cc1,1.91% (inactive)
19,Cc1ccccc1OCC(=O)Nc1nnc(S(=O)(=O)N2CCCC2)s1,1.57% (inactive)
20,Cc1ccn2c(-c3csc(Nc4ccc(C(=O)O)cc4)n3)c(C)nc2c1,3.65% (inactive)
21,Cc1cccc(NC(=S)NC(=O)c2ccc(Br)o2)c1,52.3% (active)
22,O=C(Cc1ccc(Cl)cc1)NC(=S)Nc1ccccc1O,2.82% (inactive)
23,O=C(C[C@H]1C=C[C@H](NC(=O)Nc2ccc(C(F)(F)F)cc2)[C@@H](CO)O1)NCCN1CCCC1,3.94% (inactive)
24,CCS(=O)(=O)Nc1ccc2c(c1)C(=O)N(C)C[C@@H](OC)[C@@H](C)CN(C(=O)COC)[C@H](C)CO2,-2.28% (inactive)
25,CCOC(=O)C1(Cc2ccccc2C)CCCN(C(=O)CN2C(=O)CSC2=O)C1 (centres undefined),15.7% (inactive)
26,C[C@H](CO)N1C[C@H](C)[C@H](CN(C)Cc2ccncc2)Oc2ccc(N(C)C)cc2C1=O,-1.91% (inactive)
27,Nc1ncc(-c2cc3ccccc3oc2=O)s1,47.3% (active)

row,SMILES,reporter increase
1,COc1ccc2c(Cl)c(-c3nnco3)sc2c1,8.57% (inactive)
2,O=C(c1ccco1)N1CCN(C(=S)Nc2cc(F)cc(F)c2)CC1,7.97% (inactive)
3,COc1ccc(C(=O)COC(=O)CN2C(=O)C3CC=CCC3C2=O)c(OC)c1 (centres undefined),-4.47% (inactive)
4,O=C(C[C@H]1C[C@@H]2c3cc(NC(=O)C4CCC4)ccc3O[C@@H]2[C@@H](CO)O1)NCCN1CCCCC1,-1.5% (inactive)
5,Cc1c(CCC(=O)O)c(=O)oc2cc(OCc3ccc(Br)cc3)ccc12,14.3% (inactive)
6,CSc1ccccc1-c1nnc(-c2ccc(Cl)cc2)o1,67.2% (active)
7,C=CCSc1nnc(N2C(=O)C(O)=C(C(=O)c3ccco3)C2c2ccc(F)cc2)s1 (centres undefined),10.6% (inactive)
8,O=C(C1CCCC1)N1[C@H](CO)[C@H]2c3ccccc3N(S(=O)(=O)c3ccccc3)C[C@H]21,-4.06% (inactive)
9,O=C(C[C@H]1C=C[C@@H](NC(=O)C2CC2)[C@H](CO)O1)NCC1CC1,-2.61% (inactive)
10,COc1ccc(C(C)(O)c2nc(-c3ccc(C)c(C)c3)cs2)cc1 (centres undefined),-1.35% (inactive)
11,COc1cc(-c2noc(C3CCCN(S(=O)(=O)c4cccc(Cl)c4)C3)n2)cc(OC)c1OC (centres undefined),0.345% (inactive)
12,Cc1ccc(NC(=O)COc2ccc(/C=N\NC(=O)c3cccnc3)cc2)cc1C,1.32% (inactive)
13,Cc1ccc(S(=O)(=O)N[C@@H]2CC[C@@H](CCn3cc(C(C)C)nn3)O[C@H]2CO)cc1,-3.18% (inactive)
14,C[C@H](O)C#Cc1cnc2c(c1)C(=O)N([C@H](C)CO)C[C@H](C)[C@H](CN(C)C(=O)c1ccc(F)cc1)O2,0.158% (inactive)
15,O=C(c1ccccc1)N1CCN(c2cc(-c3ccccc3)nc3cc(-c4cccc(Cl)c4)nn23)CC1,-1.84% (inactive)
16,C[C@@H]1CCCCO[C@H](CN(C)Cc2ccc(Cl)c(Cl)c2)[C@H](C)CN([C@@H](C)CO)C(=O)c2cc(NC(=O)C3CCCCC3)ccc2O1,1.62% (inactive)
17,C[C@@H]1CCCCO[C@@H](CN(C)C(=O)NC2CCCCC2)[C@H](C)CN([C@@H](C)CO)C(=O)c2cc(NC(=O)Nc3ccc(F)cc3)ccc2O1,3.77% (inactive)
18,C/C=C/c1cnc2c(c1)C(=O)N([C@H](C)CO)C[C@H](C)[C@@H](CN(C)C(=O)c1cccc(F)c1)O2,1.29% (inactive)
19,CCCNC(=O)N(C)C[C@H]1Oc2ncc(C#C[C@@H](C)O)cc2C(=O)N([C@@H](C)CO)C[C@@H]1C,-6.34% (inactive)
20,C/C=C/c1ccc([C@@H]2[C@@H](CN(C)C(C)=O)N(C(=O)C3CC3)[C@H]2CO)cc1,-1.72% (inactive)
21,CC(=O)Nc1cccc(OCC(=O)/C=C2\N(C)c3ccccc3C2(C)C)c1,-12.2% (inactive)
22,COc1ccc(NC(=O)N2C[C@H](O)COC[C@@H]3O[C@@H](CC(=O)NCc4ccccc4OC)CC[C@H]32)cc1,2.12% (inactive)
23,Cc1ccc2cc(/C=N/Nc3ccc(C(=O)O)cc3)c(Cl)nc2c1,63.2% (active)
24,COc1ccc(-c2cnc3c(c2)C(=O)N([C@@H](C)CO)C[C@@H](C)[C@H](CN(C)C)O3)cc1,-2.94% (inactive)
25,O=C(Nc1cccc(C(=O)O)c1)/C(=C\c1ccccc1)NC(=O)c1ccc(Br)o1,-2.41% (inactive)
26,CN(C)CC(=O)Nc1ccc2c(c1)[C@@H]1C[C@H](CC(=O)NCc3ccc(-c4ccccc4)cc3)O[C@@H](CO)[C@@H]1O2,16% (inactive)
27,Cc1nn(C(=O)c2ccoc2C)c(N)c1-c1ccccc1,78.5% (active)

row,SMILES,reporter increase
1,O=C(NCC[C@@H]1CC[C@@H](NC(=O)C2CCCC2)[C@H](CO)O1)c1cnccn1,-3.83% (inactive)
2,O=C(C[C@H]1CC[C@H]2[C@@H](COC[C@@H](O)CN2CCC(F)(F)F)O1)NCc1ccc2c(c1)OCO2,-0.0255% (inactive)
3,C[C@@H]1CCCCO[C@@H](CN(C)S(=O)(=O)c2ccccc2)[C@H](C)CN([C@H](C)CO)C(=O)c2cc(NC(=O)CCC(F)(F)F)ccc2O1,3.27% (inactive)
4,C[C@@H]1CCCCO[C@H](CN(C)Cc2ccc(C(F)(F)F)cc2)[C@H](C)CN([C@@H](C)CO)C(=O)c2cc(N(C)C)ccc2O1,0.085% (inactive)
5,COc1ccc(/C=C/C(=O)c2c(O)cc(OC)cc2OC)cc1,46.9% (active)
6,Cc1cccc(CN(C)C[C@@H]2OCc3cn(nn3)CCCC(=O)N([C@@H](C)CO)C[C@H]2C)c1,-0.643% (inactive)
7,O=C(Cn1c(NCCO)nc2ccccc21)c1ccc(Cl)cc1Cl,-0.748% (inactive)
8,Oc1cccc(CCc2ccccn2)c1,45.8% (active)
9,COc1ccc(NC(=O)N(C)C[C@@H]2Oc3ncc(-c4ccc(C#N)cc4)cc3C(=O)N([C@@H](C)CO)C[C@H]2C)cc1,-0.692% (inactive)
10,C[C@@H]1CN([C@H](C)CO)C(=O)c2c(c3ccccc3n2C)-c2ccccc2CO[C@@H]1CN(C)C(=O)Nc1ccccc1,2.44% (inactive)
11,COc1ccc(NC(=O)Nc2ccc3c(c2)C(=O)N([C@@H](C)CO)C[C@@H](C)[C@H](CN(C)C(=O)CCC(F)(F)F)OCCCC[C@@H](C)O3)cc1,11% (inactive)
12,Cc1ccc(-c2csc(N(Cc3ccco3)C(=O)c3cccs3)n2)cc1,2.94% (inactive)
13,CCc1c(C)sc(NC(=O)c2cccs2)c1C(N)=O,57.1% (active)
14,COCCCNC(=O)COc1cc(C)c(Cl)c(C)c1,4.32% (inactive)
15,C/C=C/c1ccc([C@H]2[C@@H](CO)N(C(C)=O)[C@H]2CNC(=O)c2ccncc2)cc1,2.82% (inactive)
16,CCC(=O)Nc1ccc2c(c1)C(=O)N(C)C[C@@H](OC)[C@@H](C)CN(Cc1ccccc1OC)[C@H](C)CO2,-3.34% (inactive)
17,COc1ccc(-c2cnc3c(c2)C(=O)N([C@@H](C)CO)C[C@@H](C)[C@H](CN(C)C(=O)C2CCCCC2)O3)cc1,2.07% (inactive)
18,Cc1ccc(-c2cc(=O)c3ccc(F)cc3[nH]2)cc1,47.2% (active)
19,COc1ccccc1S(=O)(=O)N[C@@H]1CC[C@H](CC(=O)N2CCN(C)CC2)O[C@@H]1CO,0.975% (inactive)
20,O=C(CSCc1ccc(Cl)cc1)N1CCCCC1,47.9% (active)
21,O=C(OCc1ccccc1F)c1ccc2c(c1)OCCO2,58.2% (active)
22,COc1ccccc1CNC(=O)COC(=O)c1sc(C)nc1C,6.65% (inactive)
23,Cc1ccc(S(=O)(=O)Nc2cccc3c2O[C@@H](CN(C)C(=O)Nc2ccccc2)[C@H](C)CN([C@@H](C)CO)C3=O)cc1,-4.19% (inactive)
24,COc1ccccc1S(=O)(=O)N[C@@H]1C=C[C@H](CC(=O)N2CCOCC2)O[C@@H]1CO,-2.3% (inactive)
25,CCSc1nsc(NC(=O)Nc2cccc(C(C)=O)c2)n1,7.31% (inactive)
